TDP1 cell CPT – DT40-hTDP1 cell growth loss with CPT | chicken DT40 Tdp1-/-;hTDP1 cells + 20 nM CPT, ATP luminescence, 48 h | Potency, µM (series often up to 46.2 µM), for inactives: at the highest dose activity change, negative = growth inhibition, most hits filed as inhibitors | actives 12% (n = 420,000); note: % is set by controls: 0 for no effect and ±100 for the full control effect; nearly all actives have a fitted effect of over 55% in size
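Chicken DT40 Tdp1-/- cells stably complemented with human TDP1 were seeded at 400 cells/well in medium containing 20 nM camptothecin, exposed to pin-transferred compounds, and grown at 37 °C for at least 48 hr. Viability was read as ATP luminescence.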
ATXN2 expr inh – ATXN2 expression inhibition. HEK-293 ATXN2-luciferase reporter, luminescence, 24 h. Potency, µM (titrated, usually from 57 µM), inactives show at the highest dose activity change, negative = inhibition, usual class: inhibitors. actives 0.72% (n = 360,000). AID 1745845; note: % is set by controls: 0 for no effect and ±100 for the full control effect; nearly all actives have a fitted effect of over 55% in size
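ATXN2-luciferase reporter cells (luciferase flanked by upstream and downstream ATXN2 gene portions) were treated 24 h at 37 °C with compounds at up to 57 uM. SteadyGlo luminescence gave expression; GF-AFC fluorescence gave viability.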
TGFb SMAD3 inh – inhibitors of TGF-b signaling. HepG2 CAGA-GFP TGF-b/SMAD3 reporter, GFP fluorescence, 18 h; TGF-beta stimulated, 500 pg/mL final. Potency, µM (titrated, usually from 46.1 µM), inactives show at the highest dose activity, negative = inhibition, usual class: inhibitors. actives 1.2% (n = 410,000); note: % is set by controls: 0 for no effect and ±100 for the full control effect; nearly all actives have a fitted effect of over 65% in size
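Smad-responsive CAGA-GFP expression was quantified in HEPG2 cells exposed to compounds and 500 pg/mL final TGF-beta for 18 h at 37 degrees C; unstimulated wells defined full inhibition.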
HepG2 viability – kills HepG2 cells in TGF-b inhibitor counter-screen. HepG2 CAGA-GFP viability, ATP luminescence, 18 h. Potency, µM (titrated, usually from 46.1 µM), inactives show at the top dose activity change, negative = cytotoxicity, hits mostly cytotoxic. actives 0.76% (n = 410,000)
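CellTiter-Glo luminescence gave cytotoxicity after 18 hours at 37 degrees C. The cells were HepG2 CAGA-GFP in 1% FBS DMEM, stimulated with 500 pg/mL TGF-beta after compound addition. %Activity was normalised to no-cell wells (complete cell-killing) and DMSO (no toxicity), and curves were fitted and classified.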
S2 tox – viability counter-screen for ATXN expression inhibitors; Potency, µM (doses to about 56.7 µM), most hits filed as cytotoxic; actives 0.49% (n = 400,000); S2 cells (HEK-293 line with an ATXN2-luciferase reporter) viability, CellTiter-Fluor protease fluorescence, 24 h; note: nearly all actives have a fitted effect of over 40% in size
DT40 TDP1 no CPT – qHTS for Inhibitors of human tyrosyl-DNA phosphodiesterase 1 (TDP1): qHTS in cells in absence of CPT; Potency, µM (titrated, usually from 46.2 µM), inactives show at the highest dose activity change, negative = growth inhibition, usual class: inhibitors; DT40 Tdp1-/- hTDP1 cells, no CPT, ATP luminescence, 48 h; actives 15% (n = 420,000); AID 686978, 2013; note: % is set by controls: 0 for no effect and ±100 for the full control effect; nearly all actives have a fitted effect of over 55% in size
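Cells were dispensed at 400 per well, compounds added by pin tool, plates incubated ≥48 hr at 37 °C, then CellTiter-Glo added for 30 min at room temperature before luminescence reading. Line: DT40 Tdp1-/- complemented with hTDP1; camptothecin omitted.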
* marks the source's active call; other numbers are inactive results; i = inactive; ? = inconclusive; . = not tested or not shown; ! = a repeat was not active. Compounds with a hit are over-represented: about 17% of the library has one in this group of screens. Calls come from the whole dose curve; as a rule, active = well fitted curve in the direction sought with a large enough effect; inconclusive = small, poorly fitted or top-dose-only effect, or another doubt; inactive = no such curve, though single readings can be large; an effect the other way counts as inactive or inconclusive. Potency is the fitted concentration of half-maximal effect.

SMILES | TDP1 cell CPT | ATXN2 expr inh | TGFb SMAD3 inh | HepG2 viability | S2 tox | DT40 TDP1 no CPT
O=C(Nc1ccc(Br)cc1)C1CCCN1S(=O)(=O)c1ccc(F)cc1 (stereo unspecified) | ? | . | . | -31% | . | 15µM*
CC(C)(C)c1nc(N2CCN(C(=O)c3ccco3)CC2)c2nnn(Cc3ccccc3)c2n1 | ? | -35% | ? | -85% | i | 21µM*
O=c1cc(-c2ccccc2)oc2cc(O)c(O)c(O)c12 | 17µM*! | 19% | 3% | -3% | i | 30µM*
CCc1ccccc1N1CC(c2nnc(NC(=O)c3ccco3)s2)CC1=O (stereo unspecified) | -13% | -10% | -17% | -3% | . | -30%
CCOc1ccc(NC(=O)CCC(=O)N/N=C2\CCCc3ccccc32)cc1 | -5% | -19% | 10% | 21% | i | 1%
Cc1ccc2[nH]c(=O)c(CN(CCc3ccccc3)C(c3nnnn3Cc3ccco3)C(C)C)cc2c1 (stereo unspecified) | 29µM* | ? | 21% | 7% | ? | 23µM*
Cc1nc(NCCc2ccc(O)cc2)c2nnn(Cc3ccccc3)c2n1 | ? | -15% | 5% | -20% | i | 15µM*
CCOC(=O)[C@]12CCC=C1N(CCC1=CCCCC1)C(=O)[C@H](CC(=O)N1CCN(C(=O)C3CC3)CC1)C2 | -29% | 18% | . | . | i | -20%
CCN(CC(=O)NCc1cccs1)C(=O)CCC(=O)c1ccc(C)cc1 | 7% | 2% | -4% | 8% | ? | -7%
COC(=O)[C@]1(Cc2ccccc2)N[C@H](CN(C)C(=O)Nc2ccc(Cl)cc2)[C@@H]2C(=O)N(Cc3ccccc3)C(=O)[C@@H]21 | 21µM* | 34% | ? | -29% | i | ?
CCOC(=O)C1=C(C)N=c2s/c(=C/c3ccc(OCC(=O)O)c(OC)c3)c(=O)n2C1c1ccc(Cl)cc1 (stereo unspecified) | 3% | -14% | 11% | 20% | . | ?
COc1ccc(CNc2nc3ccccc3n2CCN2CCOCC2)cc1 | -21% | -7% | -1% | 8% | i | 21µM*
CCCCCC1=C(C(=O)OC)C(C(=O)OCC)N(S(=O)(=O)C(F)(F)F)c2ccccc21 (stereo unspecified) | ? | -16% | ? | -2% | i | 21µM*
COc1ccc(S(=O)(=O)c2cn(C)c3cc(N4CCCC4)c(F)cc3c2=O)cc1 | ? | . | ? | -3% | . | 23µM*
CN(C)CCC(=O)c1ccc(F)cc1 | 5.2µM* | 10% | -9% | -3% | i | 4.6µM*
COc1cc(OC)c(C(=O)N(CCc2ccccc2)Cc2ccccc2)cc1OC | ? | -10% | -10% | -23% | ? | ?
O=c1cc(-c2cccc(O)c2)oc2cccc(O)c12 | 6% | . | . | . | . | -5%
CN(Cc1ccccc1)c1nc(-c2cccc([N+](=O)[O-])c2)nc2ccccc12 | 18µM* | -22% | 3% | -4% | ? | 18µM*
COc1ccc(OCC(O)Cn2c(=N)n(Cc3ccccc3)c3ccccc32)cc1 (stereo unspecified) | ? | ? | ? | -97% | . | 6.5µM*
CN1CC(=O)N2C(c3cccc([N+](=O)[O-])c3)c3[nH]c4ccccc4c3C[C@H]2C1=O (stereo partly specified) | 1µM* | 3% | -10% | 0% | i | 1.8µM*
CC(Sc1nc(N)c2c3c(sc2n1)CSC(C)(C)C3)C(=O)Nc1ccccc1 (stereo unspecified) | 18µM* | -10% | ? | 3% | ? | 13µM*
CCOC(=O)/C(=C/C=C1\Sc2ccccc2N1CC)C(C)=O | 21µM* | -3% | 113% | -13% | i | 21µM*
CC1=C(C(=O)Nc2ccccc2C)C(c2cccnc2)n2nc(SCc3ccccc3F)nc2N1 (stereo unspecified) | -17% | -9% | -3% | -11% | i | -23%
CCC(CC)C(=O)NCCc1cc2c(C)ccc(C)c2[nH]c1=O | 9% | 3% | 0% | 2% | i | 3%
CCN(Cc1ccccc1)Cc1c(O)ccc2c(=O)c(-c3ccccc3OC)c(C(F)(F)F)oc12 | ? | 2% | ? | -16% | i | 26µM*
SMILES | TDP1 cell CPT | ATXN2 expr inh | TGFb SMAD3 inh | HepG2 viability | S2 tox | DT40 TDP1 no CPT
CC1(C(=O)Nc2nnc(SCc3ccccc3)s2)Cc2ccccc2C(=O)O1 (stereo unspecified) | ? | -5% | 3% | -3% | i | ?
O=C(NCc1cccc(F)c1)C1CCN(c2nc3ccccc3nc2C(F)(F)F)CC1 | -24% | -10% | -19% | 9% | i | ?
Cc1cccc(CS(=O)(=O)c2ncc(Cl)c(C(=O)Nc3nc4ccc(F)cc4s3)n2)c1 | 2.3µM* | 14% | ? | -24% | i | 2.3µM*
COc1ccc(CC(N)c2csc(NC(=O)Nc3cc(OC)ccc3OC)n2)cc1 (stereo unspecified) | 5.2µM* | ? | ? | -63% | ? | 5.8µM*
O=C(COC(=O)c1cccc(Cl)c1Cl)NCc1cccs1 | -9% | 0% | 1% | 2% | i | 23%
COc1ccc(C2c3[nH]c4ccccc4c3CCN2C(=O)c2cc3ncccn3n2)c(F)c1 (stereo unspecified) | 0% | 29% | 0% | 0% | i | 21µM*
Cc1ccsc1C(=O)N1CCC1(C)C(=O)Nc1cccc(C#N)c1 (stereo unspecified) | ? | 3% | -3% | -14% | i | ?
CCc1nc2c(OCc3ccc(F)c(F)c3)cccn2c1N(C)C(=O)CC(C)C | ? | -17% | -9% | -28% | i | ?
Cc1cc(C)cc(OCc2cc(=O)n3c4c(sc3n2)CCCC4)c1 | -1% | 4% | -2% | 0% | i | 7%
Cc1cccn2c(=O)c3cc(C#N)c(=NC(=O)c4ccccc4)n(Cc4ccco4)c3nc12 | 18µM* | -22% | -22% | -3% | i | 18µM*
Cn1nnc2c(NCc3ccco3)ncnc21 | -21% | . | -2% | -27% | . | -18%
COc1cccc2[nH]c3c(N4CCC5(CC4)OCCO5)ncnc3c12 | ? | . | 10% | 19% | i | 23µM*
Cc1ccc(S(=O)(=O)N2CCN(c3ccccc3)CC2)c(C)c1 | -23% | -19% | -24% | -27% | i | -11%
CC[C@H](C)/C=C(C)/C=C/C(=O)Cc1cc(O)c(C)c(O)c1C=O | ? | -6% | -2% | -19% | i | ?
S=c1c2c(nc3nc[nH]n13)CCC2 | ? | . | 10µM* | -64% | 6.3µM* | 21µM*
CC(C)NC(=O)N(C)C[C@H]1OCCCC[C@H](C)Oc2ccc(NC(=O)NC3CCCCC3)cc2C(=O)N([C@H](C)CO)C[C@@H]1C | ? | -10% | 2% | -6% | ? | ?
CC(=O)N(Cc1cccnc1)c1nc2ccc(F)cc2s1 | -9% | . | -4% | -5% | . | -7%

Screens deposited in PubChem BioAssay by National Center for Advancing Translational Sciences (NCATS).
